The record followed here is ChEMBL document CHEMBL2218924, “A broad activity screen in support of a chemogenomic map for kinase signalling research and drug discovery” (Biochem J, 2013).

PAS domain-containing serine/threonine-protein kinase (Homo sapiens), sequence (Q96RG2 whole entry, the tested form may be a part): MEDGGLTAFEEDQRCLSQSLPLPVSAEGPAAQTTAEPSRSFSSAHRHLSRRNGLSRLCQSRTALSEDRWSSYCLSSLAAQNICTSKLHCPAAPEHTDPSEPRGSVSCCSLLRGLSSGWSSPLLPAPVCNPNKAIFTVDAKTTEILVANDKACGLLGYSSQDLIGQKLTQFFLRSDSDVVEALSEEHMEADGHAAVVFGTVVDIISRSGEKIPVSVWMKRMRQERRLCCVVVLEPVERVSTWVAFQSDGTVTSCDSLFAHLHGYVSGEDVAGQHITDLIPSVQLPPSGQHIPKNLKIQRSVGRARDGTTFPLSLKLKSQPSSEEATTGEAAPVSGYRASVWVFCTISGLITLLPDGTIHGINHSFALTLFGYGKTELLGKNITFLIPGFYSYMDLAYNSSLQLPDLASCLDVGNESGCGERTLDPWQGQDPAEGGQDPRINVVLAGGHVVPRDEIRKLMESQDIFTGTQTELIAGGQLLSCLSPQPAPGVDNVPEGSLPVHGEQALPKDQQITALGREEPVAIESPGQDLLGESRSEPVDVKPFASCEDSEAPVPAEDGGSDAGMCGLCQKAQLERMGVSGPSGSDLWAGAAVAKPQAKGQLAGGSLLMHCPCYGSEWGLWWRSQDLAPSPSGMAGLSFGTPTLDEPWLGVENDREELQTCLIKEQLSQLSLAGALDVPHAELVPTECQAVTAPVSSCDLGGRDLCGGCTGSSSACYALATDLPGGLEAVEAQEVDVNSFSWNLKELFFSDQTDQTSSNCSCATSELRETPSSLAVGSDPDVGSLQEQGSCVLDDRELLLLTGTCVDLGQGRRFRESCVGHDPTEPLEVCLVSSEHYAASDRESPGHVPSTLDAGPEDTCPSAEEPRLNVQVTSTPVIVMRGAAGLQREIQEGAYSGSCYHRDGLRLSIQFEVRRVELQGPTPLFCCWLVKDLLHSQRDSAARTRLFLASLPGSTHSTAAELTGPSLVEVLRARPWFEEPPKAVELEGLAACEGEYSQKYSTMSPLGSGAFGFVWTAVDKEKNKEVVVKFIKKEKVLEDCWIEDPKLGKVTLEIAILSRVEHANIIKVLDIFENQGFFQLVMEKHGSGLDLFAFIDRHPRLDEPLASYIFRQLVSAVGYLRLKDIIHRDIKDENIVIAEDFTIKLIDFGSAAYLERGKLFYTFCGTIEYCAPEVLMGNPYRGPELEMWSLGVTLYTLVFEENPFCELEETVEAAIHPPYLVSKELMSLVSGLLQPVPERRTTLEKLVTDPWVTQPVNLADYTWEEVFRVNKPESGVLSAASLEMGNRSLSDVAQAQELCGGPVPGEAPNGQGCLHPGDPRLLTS

This assay addresses PAS domain-containing serine/threonine-protein kinase (Homo sapiens) (UniProt Q96RG2). The settings on record: at 1 µM.
As to `O=C1NC(=O)C(c2c[nH]c3ccccc23)=C1c1c[nH]c2ccccc12`, the residual activity (in general, the signal under treatment as a percentage of the control signal) was determined as 81%. The figure for `O=C(O)/C=C/c1cc(Br)c(Br)c(Br)c1Br` is 63%; for `CO[C@@H]1[C@H](N(C)C(=O)c2ccccc2)C[C@H]2O[C@]1(C)n1c3ccccc3c3c4c(c5c6ccccc6n2c5c31)C(=O)NC4` it is 85%. On to `CC[n+]1c(/C=C/N(C)c2ccccc2)n(-c2ccccc2)c2ccc(-c3nc4ccccc4s3)cc21`, for which the residual activity is 80%. Then `C[C@@H](N)[C@H]1CC[C@H](C(=O)Nc2ccncc2)CC1`, with 82%; and `O=C1NC(=O)c2c1c1c3ccccc3[nH]c1c1[nH]c3cc(Br)ccc3c21`, with 89%. In the case of `O=c1cc(N2CCOCC2)oc2c1ccc1ccccc12`, the residual activity amounted to 141%. Take `CN([C@@H](Cc1ccc(OS(=O)(=O)c2cccc3cnccc23)cc1)C(=O)N1CCN(c2ccccc2)CC1)S(=O)(=O)c1cccc2cnccc12`: the residual activity amounted to 79%.

Consider `CSc1nc(-c2ccc(F)cc2)c(-c2ccnc(NC(C)c3ccccc3)c2)[nH]1` (centres undefined), for which the residual activity stood at 95%. For the molecule `CNc1cc2c(Nc3cccc(Br)c3)ncnc2cn1`, the residual activity turned out to be 128%. The figure for `COc1cc2nccc(Oc3ccc(NC(=O)Nc4cc(C)on4)c(Cl)c3)c2cc1OC` is 100%. The figure for `O=S(=O)(c1cccc2cnccc12)N1CCCNCC1` is 83%. As to `COc1cc2ncnc(Nc3ccc(NC(=O)c4ccccc4)cc3)c2cc1OC`, the residual activity amounted to 133%. Then `Cn1cnc2cc3c(Nc4cccc(Br)c4)ncnc3cc21`, with 82%; and `CCCC(=O)Oc1ccc2[nH]c(C(=O)c3cc4ccccc4[nH]3)cc2c1`, with 122%; and `Cc1cc(Nc2nc(-c3ccccc3)nc3ccccc23)n[nH]1`, with 108%. The figure for `Nc1cccc(-c2cc3c(Oc4cccc(O)c4)ncnc3[nH]2)c1` is 123%; for `Oc1ccc(Nc2nc(-c3ccc(Cl)cc3)cs2)cc1` it is 147%.

Turning to `Oc1ccc(-c2nc(-c3ccc(F)cc3)c(-c3ccncc3)[nH]2)cc1`, the residual activity came out at 92%. Then `O=c1cc(N2CCOCC2)oc2c(-c3ccccc3)cccc12`, with 125%; and `O=C(Nc1cccc(Nc2cc(Nc3cccc(C(F)(F)F)c3)ncn2)c1)C1CC1`, with 92%. The figure for `COc1cc2ncc(-c3ccccc3)nc2cc1OC` is 90%; for `O=C1NC(=O)/C(=C/c2ccc3c(c2)OC(F)(F)O3)S1` it is 81%; for `CCCCc1c(-c2ccc(O)cc2)[nH]c2nccnc12` it is 146%.

Regarding `Oc1c2ccccc2c2c3c(cccc13)N=N2`, the residual activity worked out at 125%. Then `CC#CC(=O)Nc1cc2c(Nc3ccc(F)c(Cl)c3)ncnc2cn1`, with 101%; and `O=Nc1c(-c2c(O)[nH]c3ccccc23)[nH]c2ccccc12`, with 112%. On to `CCC(=O)Nc1ccc2ncnc(Nc3cccc(Br)c3)c2c1`, for which the residual activity was determined as 85%. The figure for `c1ccc(-c2n[nH]cc2-c2ccnc3ccccc23)nc1` is 95%; for `Cc1nc2cc3nc(-c4cccs4)cnc3cc2n1C` it is 98%. Then `Nc1ccc2ncnc(NCCc3ccc(Oc4ccccc4)cc3)c2c1`, with 107%; and `O=C(O)c1ccc2c3c1cccc3c(=O)n1c3ccccc3nc21`, with 111%. Then `COc1ccc(S(=O)(=O)N(CCO)c2ccccc2CN(C)C/C=C/c2ccc(Cl)cc2)cc1`, with 116%; and `CCCCc1c(-c2ccc(OC)cc2)[nH]c2nccnc12`, with 102%; and `CC(C)c1nn(-c2c(Cl)cccc2Cl)c2nc(Cc3ccc(OCCO)cc3)[nH]c(=O)c12`, with 142%. Consider `Cc1ccc(NC2=CC(=O)c3sc(C)nc3C2=O)cc1`, for which the residual activity is 81%.

As for `NCCNc1ncc(C(N)=O)c(Nc2cccc(C(F)(F)F)c2)n1`, the residual activity was 114%. In the case of `O=C(Nc1cccc(Nc2nccc(Nc3cccc(C(F)(F)F)c3)n2)c1)C1CC1`, the residual activity worked out at 75%. For the molecule `Nc1ncnc2[nH]nc(Nc3ccc(F)cc3)c12`, the residual activity was 92%.
